Columns and labels:
Assay in all cases: log2 ratio of Biotin-Ahx-Ub-VS probe labelling (fragment/DMSO); higher = less target engagement (more negative = stronger competition), active = hit call of the paper (q ≤ 0.05, log2 ratio ≤ -1)
Details in all cases: compound concentration: 200 uM; treatment time: 3 h
USP42 = molecular target: T1, USP42 (UniProt Q9H9J4)
T1 sequence (whole entry): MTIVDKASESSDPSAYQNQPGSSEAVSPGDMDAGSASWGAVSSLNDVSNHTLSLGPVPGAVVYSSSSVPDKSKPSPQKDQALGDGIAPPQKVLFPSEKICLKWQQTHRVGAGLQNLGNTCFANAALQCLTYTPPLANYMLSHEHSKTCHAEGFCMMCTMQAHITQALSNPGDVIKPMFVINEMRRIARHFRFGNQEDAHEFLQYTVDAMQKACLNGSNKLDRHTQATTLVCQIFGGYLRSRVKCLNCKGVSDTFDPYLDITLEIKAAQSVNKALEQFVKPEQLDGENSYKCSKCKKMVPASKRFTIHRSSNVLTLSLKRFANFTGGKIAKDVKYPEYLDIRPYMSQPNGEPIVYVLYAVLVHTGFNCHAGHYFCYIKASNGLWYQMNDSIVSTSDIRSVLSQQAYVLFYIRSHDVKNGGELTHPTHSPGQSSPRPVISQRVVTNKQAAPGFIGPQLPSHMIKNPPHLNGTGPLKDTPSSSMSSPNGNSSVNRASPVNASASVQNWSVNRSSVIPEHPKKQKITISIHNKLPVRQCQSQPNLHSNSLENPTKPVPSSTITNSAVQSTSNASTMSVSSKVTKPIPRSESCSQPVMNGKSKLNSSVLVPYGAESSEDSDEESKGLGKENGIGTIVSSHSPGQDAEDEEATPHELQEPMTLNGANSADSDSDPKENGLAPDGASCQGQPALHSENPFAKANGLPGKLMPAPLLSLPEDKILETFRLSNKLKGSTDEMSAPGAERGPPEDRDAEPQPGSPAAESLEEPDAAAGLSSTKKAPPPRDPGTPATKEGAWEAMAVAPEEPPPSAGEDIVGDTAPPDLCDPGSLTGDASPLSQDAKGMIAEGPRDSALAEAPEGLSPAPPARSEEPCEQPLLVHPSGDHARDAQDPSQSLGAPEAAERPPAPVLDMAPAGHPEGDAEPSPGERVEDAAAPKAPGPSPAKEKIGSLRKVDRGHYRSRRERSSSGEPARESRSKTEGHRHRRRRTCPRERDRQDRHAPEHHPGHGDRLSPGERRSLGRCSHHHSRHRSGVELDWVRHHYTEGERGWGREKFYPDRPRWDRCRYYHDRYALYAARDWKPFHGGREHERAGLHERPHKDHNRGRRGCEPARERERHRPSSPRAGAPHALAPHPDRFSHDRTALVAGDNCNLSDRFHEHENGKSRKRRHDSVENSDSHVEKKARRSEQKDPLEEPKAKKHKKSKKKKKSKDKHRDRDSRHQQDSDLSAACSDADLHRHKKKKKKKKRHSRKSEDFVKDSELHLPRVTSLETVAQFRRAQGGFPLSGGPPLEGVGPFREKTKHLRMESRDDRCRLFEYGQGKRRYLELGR
Outline: (§1)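 Labelled DUBs from HEK293T lysate were NeutrAvidin-enriched, digested with LysC and trypsin, and run by diaPASEF LC-MS/MS. Before that, each 495 µg sample in Tris/CHAPS/IGEPAL buffer with protease inhibitors was treated in triplicate with fragment at 200 µM or vehicle for 3 h, then with Biotin-Ahx-Ub-VS at 0.5 µM final for 1 h. Values are average log2 ratios of fragment over vehicle by unpaired t-test, based on global-median-normalised Spectronaut label-free quantities from proteins with ≥2 unique peptides.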

USP46 = USP46 (UniProt P62068)
Outline: as §1

USP47 = molecular target: T2, USP47 (UniProt Q96K76)
T2 sequence (whole entry): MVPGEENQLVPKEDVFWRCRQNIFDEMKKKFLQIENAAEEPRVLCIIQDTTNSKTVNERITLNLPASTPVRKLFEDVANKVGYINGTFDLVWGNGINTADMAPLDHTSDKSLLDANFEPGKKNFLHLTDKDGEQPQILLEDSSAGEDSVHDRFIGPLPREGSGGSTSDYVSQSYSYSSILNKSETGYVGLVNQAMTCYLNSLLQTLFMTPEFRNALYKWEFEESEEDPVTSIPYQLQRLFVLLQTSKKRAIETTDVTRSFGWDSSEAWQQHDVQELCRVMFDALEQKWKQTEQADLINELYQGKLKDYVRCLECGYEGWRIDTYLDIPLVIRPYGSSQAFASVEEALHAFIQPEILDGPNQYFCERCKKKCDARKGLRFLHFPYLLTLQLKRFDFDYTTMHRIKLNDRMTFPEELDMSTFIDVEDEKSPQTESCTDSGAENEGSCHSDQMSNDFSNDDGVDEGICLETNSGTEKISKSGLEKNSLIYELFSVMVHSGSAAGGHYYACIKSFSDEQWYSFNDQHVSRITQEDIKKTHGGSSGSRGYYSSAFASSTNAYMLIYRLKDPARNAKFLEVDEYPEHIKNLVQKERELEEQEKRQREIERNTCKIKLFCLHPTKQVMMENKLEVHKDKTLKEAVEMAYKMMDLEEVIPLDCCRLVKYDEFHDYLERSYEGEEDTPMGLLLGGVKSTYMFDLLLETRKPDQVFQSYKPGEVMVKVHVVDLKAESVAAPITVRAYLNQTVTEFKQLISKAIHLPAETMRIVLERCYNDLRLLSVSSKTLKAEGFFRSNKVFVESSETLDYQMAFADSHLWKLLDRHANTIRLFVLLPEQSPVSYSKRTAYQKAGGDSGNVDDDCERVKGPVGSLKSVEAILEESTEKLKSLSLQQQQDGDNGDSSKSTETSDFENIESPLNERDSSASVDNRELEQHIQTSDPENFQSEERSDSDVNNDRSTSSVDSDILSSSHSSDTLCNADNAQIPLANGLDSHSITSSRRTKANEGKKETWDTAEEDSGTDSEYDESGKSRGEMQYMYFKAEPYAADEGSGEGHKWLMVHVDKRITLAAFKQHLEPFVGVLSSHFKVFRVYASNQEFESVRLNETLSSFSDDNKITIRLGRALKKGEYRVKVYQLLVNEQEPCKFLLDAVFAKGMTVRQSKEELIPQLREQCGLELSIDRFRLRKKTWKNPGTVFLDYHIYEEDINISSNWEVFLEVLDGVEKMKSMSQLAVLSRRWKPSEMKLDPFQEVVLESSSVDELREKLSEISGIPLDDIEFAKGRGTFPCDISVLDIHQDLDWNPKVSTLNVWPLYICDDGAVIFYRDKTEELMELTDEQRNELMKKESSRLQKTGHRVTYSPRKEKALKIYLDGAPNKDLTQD
Outline: as §1

USP48 = molecular target: T3, USP48 (UniProt Q86UV5)
T3 sequence (whole entry): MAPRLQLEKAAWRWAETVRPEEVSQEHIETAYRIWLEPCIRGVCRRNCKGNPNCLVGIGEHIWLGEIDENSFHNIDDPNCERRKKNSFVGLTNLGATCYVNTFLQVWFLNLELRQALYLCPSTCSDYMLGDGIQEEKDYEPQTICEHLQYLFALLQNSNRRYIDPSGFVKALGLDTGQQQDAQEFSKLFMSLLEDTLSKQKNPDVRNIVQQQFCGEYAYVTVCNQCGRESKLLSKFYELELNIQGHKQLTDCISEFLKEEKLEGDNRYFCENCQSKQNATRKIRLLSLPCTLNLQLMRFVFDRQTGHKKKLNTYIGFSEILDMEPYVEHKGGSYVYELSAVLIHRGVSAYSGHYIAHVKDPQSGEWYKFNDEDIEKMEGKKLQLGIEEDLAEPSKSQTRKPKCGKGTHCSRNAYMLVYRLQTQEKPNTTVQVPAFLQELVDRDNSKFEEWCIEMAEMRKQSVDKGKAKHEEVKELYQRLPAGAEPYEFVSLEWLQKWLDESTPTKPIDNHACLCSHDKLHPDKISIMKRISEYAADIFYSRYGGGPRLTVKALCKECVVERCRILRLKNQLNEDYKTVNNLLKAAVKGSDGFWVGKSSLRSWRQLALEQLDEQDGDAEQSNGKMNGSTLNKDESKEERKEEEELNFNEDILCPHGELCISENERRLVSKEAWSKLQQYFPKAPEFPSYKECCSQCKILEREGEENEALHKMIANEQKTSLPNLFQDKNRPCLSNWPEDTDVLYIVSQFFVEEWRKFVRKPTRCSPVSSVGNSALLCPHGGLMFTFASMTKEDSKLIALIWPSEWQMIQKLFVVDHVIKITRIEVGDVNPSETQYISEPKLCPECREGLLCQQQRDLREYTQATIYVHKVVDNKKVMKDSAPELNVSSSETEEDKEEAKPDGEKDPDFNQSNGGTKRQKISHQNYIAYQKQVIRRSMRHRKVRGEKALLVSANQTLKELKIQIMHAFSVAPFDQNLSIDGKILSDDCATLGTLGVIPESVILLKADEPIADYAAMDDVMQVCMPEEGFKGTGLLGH
Outline: as §1

USP5 = molecular target: T4, USP5 (UniProt P45974)
T4 sequence (whole entry): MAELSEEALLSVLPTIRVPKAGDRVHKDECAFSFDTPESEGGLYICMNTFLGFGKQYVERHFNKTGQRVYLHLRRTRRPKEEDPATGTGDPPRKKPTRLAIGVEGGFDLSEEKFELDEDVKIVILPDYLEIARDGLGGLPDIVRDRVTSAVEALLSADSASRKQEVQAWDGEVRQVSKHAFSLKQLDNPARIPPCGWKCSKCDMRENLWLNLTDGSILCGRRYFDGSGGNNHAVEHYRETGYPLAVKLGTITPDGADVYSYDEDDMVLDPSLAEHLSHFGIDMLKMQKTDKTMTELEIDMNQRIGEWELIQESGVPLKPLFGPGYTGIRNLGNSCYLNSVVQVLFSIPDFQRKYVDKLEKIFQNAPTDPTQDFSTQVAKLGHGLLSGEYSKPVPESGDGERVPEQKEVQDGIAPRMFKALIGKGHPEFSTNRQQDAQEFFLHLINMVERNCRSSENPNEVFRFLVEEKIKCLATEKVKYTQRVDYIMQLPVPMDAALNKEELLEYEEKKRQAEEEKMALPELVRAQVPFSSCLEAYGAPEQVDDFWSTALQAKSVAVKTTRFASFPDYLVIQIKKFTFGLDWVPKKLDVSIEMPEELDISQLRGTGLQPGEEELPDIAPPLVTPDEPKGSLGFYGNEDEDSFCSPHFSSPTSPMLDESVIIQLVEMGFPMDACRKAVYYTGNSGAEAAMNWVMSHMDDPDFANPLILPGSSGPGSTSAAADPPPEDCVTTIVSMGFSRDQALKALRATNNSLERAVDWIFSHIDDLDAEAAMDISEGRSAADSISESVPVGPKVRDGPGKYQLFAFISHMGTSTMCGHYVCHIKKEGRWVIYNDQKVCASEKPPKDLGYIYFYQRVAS
Outline: as §1

USP54 = USP54 (UniProt Q70EL1)
Outline: as §1

USP7 = USP7 (UniProt Q93009)
Outline: as §1

USP8 = molecular target: T5, USP8 (UniProt P40818)
T5 sequence (whole entry): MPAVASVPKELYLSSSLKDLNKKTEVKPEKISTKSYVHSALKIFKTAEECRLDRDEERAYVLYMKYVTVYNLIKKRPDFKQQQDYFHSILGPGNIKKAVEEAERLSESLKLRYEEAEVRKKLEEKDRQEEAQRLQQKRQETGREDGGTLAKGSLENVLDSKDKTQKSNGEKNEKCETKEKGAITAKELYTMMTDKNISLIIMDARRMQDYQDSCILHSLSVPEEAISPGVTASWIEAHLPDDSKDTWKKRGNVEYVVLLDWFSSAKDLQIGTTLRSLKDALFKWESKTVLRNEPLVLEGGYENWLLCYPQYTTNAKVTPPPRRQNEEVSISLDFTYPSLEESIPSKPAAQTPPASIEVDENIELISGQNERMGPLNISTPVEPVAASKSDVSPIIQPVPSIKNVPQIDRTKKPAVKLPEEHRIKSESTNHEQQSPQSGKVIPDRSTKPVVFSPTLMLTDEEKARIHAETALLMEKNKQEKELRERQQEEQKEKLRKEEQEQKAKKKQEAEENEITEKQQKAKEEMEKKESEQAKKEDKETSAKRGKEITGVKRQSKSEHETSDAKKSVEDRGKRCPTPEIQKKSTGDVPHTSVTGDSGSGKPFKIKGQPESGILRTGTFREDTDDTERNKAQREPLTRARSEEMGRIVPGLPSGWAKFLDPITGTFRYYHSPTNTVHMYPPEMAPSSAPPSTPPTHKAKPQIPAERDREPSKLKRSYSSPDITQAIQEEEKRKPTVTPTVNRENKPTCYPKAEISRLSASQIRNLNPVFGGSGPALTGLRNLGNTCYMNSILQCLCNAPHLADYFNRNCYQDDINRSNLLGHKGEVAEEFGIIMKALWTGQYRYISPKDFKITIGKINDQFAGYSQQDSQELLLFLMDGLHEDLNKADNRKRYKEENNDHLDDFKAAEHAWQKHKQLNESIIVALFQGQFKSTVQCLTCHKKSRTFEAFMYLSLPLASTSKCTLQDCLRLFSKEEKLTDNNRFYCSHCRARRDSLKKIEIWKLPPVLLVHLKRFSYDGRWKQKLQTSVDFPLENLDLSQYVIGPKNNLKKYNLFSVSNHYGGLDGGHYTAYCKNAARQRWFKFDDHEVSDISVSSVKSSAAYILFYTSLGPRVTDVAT
Outline: as §1

USP9X = USP9X (UniProt Q93008)
Outline: as §1

UniProt O00487 = molecular target: UniProt O00487
Outline: as §1

Measured: log2 ratio of Biotin-Ahx-Ub-VS probe labelling

Chain of USP46 (P62068 whole entry): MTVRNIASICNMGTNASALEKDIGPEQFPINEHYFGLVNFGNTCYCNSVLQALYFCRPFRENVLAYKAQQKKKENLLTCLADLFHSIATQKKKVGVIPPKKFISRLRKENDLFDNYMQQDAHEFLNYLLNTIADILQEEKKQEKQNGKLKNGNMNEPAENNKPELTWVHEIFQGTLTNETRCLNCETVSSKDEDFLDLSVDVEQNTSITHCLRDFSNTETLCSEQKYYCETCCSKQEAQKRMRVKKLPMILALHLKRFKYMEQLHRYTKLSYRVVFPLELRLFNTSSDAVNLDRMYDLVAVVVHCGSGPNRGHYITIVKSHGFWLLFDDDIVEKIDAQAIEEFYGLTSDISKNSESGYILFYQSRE
Chain of USP7 (Q93009 whole entry, looked up): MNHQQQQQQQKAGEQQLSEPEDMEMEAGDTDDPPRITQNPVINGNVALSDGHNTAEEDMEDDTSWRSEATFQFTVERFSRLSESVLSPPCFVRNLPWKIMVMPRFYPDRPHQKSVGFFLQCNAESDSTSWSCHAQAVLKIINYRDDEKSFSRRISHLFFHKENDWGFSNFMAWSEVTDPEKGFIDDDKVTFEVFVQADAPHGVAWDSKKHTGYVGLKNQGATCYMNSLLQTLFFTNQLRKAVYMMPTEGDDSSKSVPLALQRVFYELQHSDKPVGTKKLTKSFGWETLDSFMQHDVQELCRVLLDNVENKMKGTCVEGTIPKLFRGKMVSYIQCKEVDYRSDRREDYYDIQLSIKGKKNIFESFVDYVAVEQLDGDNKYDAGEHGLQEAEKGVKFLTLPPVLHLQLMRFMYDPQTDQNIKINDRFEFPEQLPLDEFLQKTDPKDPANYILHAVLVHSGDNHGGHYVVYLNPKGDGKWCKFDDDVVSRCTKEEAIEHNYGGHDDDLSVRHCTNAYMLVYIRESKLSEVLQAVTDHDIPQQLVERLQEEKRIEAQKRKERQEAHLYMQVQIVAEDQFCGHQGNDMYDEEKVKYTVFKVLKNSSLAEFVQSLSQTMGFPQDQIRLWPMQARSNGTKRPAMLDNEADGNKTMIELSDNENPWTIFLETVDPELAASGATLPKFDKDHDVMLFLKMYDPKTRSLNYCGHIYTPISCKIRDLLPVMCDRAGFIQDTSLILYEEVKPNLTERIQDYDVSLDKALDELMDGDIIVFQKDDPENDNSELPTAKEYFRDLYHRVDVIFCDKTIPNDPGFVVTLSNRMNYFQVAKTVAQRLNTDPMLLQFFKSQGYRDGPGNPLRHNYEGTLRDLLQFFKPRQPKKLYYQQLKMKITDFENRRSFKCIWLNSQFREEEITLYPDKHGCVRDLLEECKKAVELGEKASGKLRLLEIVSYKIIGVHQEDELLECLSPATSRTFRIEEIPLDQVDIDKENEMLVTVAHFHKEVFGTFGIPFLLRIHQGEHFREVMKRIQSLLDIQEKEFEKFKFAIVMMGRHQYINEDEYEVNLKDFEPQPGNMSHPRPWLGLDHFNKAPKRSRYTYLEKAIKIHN
Chain of UniProt O00487 (O00487 whole entry): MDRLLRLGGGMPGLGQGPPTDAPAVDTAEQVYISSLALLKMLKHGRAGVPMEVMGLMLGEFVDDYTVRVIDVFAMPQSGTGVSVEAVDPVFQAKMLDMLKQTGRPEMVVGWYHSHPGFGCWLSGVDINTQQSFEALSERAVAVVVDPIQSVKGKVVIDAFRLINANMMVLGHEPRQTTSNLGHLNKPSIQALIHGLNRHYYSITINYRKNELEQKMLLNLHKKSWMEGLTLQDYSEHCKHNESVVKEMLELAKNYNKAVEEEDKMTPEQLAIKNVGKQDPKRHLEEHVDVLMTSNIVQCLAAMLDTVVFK
Chain of USP9X (Q93008 whole entry): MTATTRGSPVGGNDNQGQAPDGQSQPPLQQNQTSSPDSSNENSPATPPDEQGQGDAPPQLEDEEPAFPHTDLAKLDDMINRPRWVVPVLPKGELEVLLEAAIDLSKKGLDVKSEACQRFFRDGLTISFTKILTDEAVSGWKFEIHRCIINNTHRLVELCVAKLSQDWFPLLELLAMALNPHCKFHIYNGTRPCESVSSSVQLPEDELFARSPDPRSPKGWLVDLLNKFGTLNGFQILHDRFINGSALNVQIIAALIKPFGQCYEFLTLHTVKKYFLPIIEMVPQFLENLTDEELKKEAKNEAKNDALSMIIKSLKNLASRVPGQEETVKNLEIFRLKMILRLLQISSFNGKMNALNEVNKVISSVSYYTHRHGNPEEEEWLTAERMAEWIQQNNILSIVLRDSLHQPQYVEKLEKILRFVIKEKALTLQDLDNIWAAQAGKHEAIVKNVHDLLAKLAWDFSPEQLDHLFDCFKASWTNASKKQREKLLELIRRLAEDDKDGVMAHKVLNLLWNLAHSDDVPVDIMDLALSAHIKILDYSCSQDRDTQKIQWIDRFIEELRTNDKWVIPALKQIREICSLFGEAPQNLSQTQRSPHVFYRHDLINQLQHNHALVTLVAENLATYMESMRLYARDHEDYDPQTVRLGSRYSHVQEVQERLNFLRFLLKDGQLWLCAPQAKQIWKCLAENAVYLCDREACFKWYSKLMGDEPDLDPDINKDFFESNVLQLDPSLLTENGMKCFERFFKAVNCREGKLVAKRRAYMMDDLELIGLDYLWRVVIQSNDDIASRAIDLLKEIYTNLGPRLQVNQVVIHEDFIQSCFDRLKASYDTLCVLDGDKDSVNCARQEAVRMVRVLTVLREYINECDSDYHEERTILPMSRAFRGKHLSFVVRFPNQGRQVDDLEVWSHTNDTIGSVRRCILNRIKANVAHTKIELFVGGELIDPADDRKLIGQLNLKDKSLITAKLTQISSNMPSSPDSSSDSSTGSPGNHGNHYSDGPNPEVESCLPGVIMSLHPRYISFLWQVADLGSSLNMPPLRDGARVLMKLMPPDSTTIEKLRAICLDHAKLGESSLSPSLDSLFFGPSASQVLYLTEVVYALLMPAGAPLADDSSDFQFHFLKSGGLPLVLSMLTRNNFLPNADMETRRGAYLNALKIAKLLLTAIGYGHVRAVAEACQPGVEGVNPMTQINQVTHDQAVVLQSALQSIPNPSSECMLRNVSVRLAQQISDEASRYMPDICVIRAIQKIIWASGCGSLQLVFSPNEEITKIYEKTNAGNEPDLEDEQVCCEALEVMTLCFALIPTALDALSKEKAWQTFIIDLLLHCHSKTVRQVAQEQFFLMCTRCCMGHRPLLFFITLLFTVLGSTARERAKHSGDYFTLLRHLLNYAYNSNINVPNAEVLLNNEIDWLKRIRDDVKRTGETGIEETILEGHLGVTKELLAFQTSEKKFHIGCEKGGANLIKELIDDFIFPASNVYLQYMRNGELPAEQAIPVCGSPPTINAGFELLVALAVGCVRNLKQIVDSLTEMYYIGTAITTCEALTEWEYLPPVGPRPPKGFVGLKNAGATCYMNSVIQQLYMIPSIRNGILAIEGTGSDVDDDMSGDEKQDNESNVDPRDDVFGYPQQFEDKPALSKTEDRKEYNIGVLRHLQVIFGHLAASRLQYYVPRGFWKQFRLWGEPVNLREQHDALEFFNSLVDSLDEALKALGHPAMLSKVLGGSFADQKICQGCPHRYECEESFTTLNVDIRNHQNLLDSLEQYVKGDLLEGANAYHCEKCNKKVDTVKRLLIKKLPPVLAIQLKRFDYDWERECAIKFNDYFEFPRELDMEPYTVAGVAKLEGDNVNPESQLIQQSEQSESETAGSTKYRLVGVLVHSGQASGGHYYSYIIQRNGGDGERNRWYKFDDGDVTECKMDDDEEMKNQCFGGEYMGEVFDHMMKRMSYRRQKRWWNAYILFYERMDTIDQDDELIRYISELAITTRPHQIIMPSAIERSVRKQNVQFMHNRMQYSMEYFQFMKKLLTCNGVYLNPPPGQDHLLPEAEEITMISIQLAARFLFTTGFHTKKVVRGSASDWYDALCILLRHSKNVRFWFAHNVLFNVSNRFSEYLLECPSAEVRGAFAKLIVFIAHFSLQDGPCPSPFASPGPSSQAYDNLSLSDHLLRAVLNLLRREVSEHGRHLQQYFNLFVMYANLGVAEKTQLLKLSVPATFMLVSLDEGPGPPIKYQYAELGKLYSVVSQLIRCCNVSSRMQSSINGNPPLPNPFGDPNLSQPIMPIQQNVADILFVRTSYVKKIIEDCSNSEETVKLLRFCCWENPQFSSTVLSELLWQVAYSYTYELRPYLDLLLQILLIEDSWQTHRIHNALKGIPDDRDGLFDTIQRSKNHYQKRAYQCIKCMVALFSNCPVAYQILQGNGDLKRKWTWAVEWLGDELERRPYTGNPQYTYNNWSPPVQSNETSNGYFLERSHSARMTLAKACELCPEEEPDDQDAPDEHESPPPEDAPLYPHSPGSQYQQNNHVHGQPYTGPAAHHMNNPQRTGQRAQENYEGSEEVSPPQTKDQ

CC(c1ccccc1)N(C)C(=O)CCl (stereo not given)
inactive: USP42 -0.0241 | USP46 -0.161 | USP47 0.0295 | USP48 -0.407 | USP5 0.359 | USP54 0.0889 | USP7 -0.735 | USP8 -0.0666 | USP9X -0.115 | UniProt O00487 -0.0533

Reference: the supplement of paper PMC11732987, “Enantioselective OTUD7B fragment discovery through chemoproteomics screening and high-throughput optimisation” (Communications Chemistry, 2025)
